Composite z-score, composite Z-score and z-score data for eight compounds are collected here from PubChem BioAssay.

For assay [1], the target named is Albumin (Bos taurus) (UniProt P02769). The assay is described as follows: compounds binding labelled BSA control protein – biochemical, small-molecule microarray, Alexa647 label, 635/667 nm fluorescence, artefact control for SMM control protein annotation, profiling panel (AID 1118).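 Further: score merges 667 nm emission intensity and signal-to-noise per printed compound spot.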 Conditions: BSA-A647 binding, fluorescence 635 nm, higher = more signal.
Albumin (Bos taurus), sequence (P02769 whole entry, looked up): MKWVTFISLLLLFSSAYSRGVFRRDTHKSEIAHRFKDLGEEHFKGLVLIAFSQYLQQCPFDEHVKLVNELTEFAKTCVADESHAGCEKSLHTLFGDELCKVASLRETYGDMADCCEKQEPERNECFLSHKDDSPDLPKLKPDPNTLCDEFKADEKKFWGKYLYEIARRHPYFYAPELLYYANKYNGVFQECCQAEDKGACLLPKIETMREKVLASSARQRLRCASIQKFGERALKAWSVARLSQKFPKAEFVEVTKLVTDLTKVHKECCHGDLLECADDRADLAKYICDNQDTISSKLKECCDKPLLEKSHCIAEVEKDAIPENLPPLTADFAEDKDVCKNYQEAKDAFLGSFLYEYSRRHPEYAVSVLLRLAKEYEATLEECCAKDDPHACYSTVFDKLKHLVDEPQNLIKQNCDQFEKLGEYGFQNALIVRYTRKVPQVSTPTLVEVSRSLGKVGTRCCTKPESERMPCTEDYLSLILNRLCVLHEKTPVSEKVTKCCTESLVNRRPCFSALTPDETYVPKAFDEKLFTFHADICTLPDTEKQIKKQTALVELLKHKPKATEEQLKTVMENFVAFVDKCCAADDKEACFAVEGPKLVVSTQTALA
A short description of assay [2]: probe aXIP binding to arrayed compounds – biochemical, NeuroSMM set, 635/667 nm fluorescence, primary screen (AID 1119).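 Further: probe is the protein aXip251-270 applied at 1 µg/mL to compound-printed slides; binding of probe to printed compounds measured as 667 nm fluorescence plus signal to noise.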 Conditions: small-molecule microarray, higher = more signal, called active from +8 up or from −8 down.
Assay [3] in a line: probe aNOTCH3 binding on compound microarray – biochemical, small-molecule microarray, 635/667 nm fluorescence, primary screen (AID 1120).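 Further: probe is a biotin-tagged antibody raised against NOTCH3 rather than NOTCH3 protein; score merges spot fluorescence near 667 nm with spot signal to noise.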 Conditions: higher = more signal.
Assay [4] can be described thus: probe aNOTCH2 binding on compound microarray – biochemical, small-molecule microarray, 635/667 nm fluorescence, primary screen (AID 1121).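 Further: score merges feature fluorescence read at 667 nm with its signal to noise.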 Conditions: higher = more signal.
Assay [5] concerns the target Carbonic anhydrase 2 (Homo sapiens) (UniProt P00918). Description: compounds binding carbonic anhydrase 2 – biochemical, small-molecule microarray, Alexa647-labelled CAII, profiling panel (AID 1122). Conditions: CAII-A647 binding fluorescence, higher = more signal.
The nature of assay [6]: COS7 lysate on small-molecule microarray, probe aHis, 635 nm (AID 1123).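 Further: z-score combines 667nm fluorescence intensity with signal-to-noise per printed compound spot.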 The settings on record: COS7 cell lysate, fluorescence, higher = more signal.
Assay [7] in a line: probe aLAP1 signal on lysate-treated microarray – cell lysate, small-molecule microarray, COS7 lysate, primary screen (AID 1124).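 Further: lysate comes from COS7 cells expressing LAP1 and is applied at 0.3 µg/mL; score merges spot fluorescence near 667 nm with signal-to-noise over triplicate slides.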 Conditions: probe aLAP1, fluorescence, higher = more signal.
Assay [8] relates to Sam68 (KHDRBS1). Description: compounds binding KHDRBS1 protein – biochemical, small-molecule microarray, 635 nm fluorescence, primary screen (AID 1125).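 Further: score merges 667 nm channel intensity with signal to noise over triplicate slides.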 Conditions: higher = more signal.
Assay [9] relates to Chordin-like protein 2 (CHRDL2). The assay is described as follows: compounds binding chordin-like 2 – biochemical, small-molecule microarray, 635 nm fluorescence, primary screen (AID 1126).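 Further: printed compound slides probed with Chrdl2 protein at 4 µg/mL for 1 h at 4 C; score merges 667 nm emission intensity with signal to noise over three replicate slides.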 Conditions: fluorescence 635 nm, higher = more signal.
Assay [10] addresses Concanavalin-A (Canavalia ensiformis) (UniProt P02866). Description: compounds binding concanavalin A lectin – biochemical, small-molecule microarray, Alexa647 label, 635 nm, artefact control for SMM control protein annotation, primary screen (AID 1127).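 Further: z combines 667 nm emission intensity with signal-to-noise across three replicate slides.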 Conditions: ConA-A647 binding fluorescence, higher = more signal.
Assay [11] can be described thus: compounds binding Alexa647 anti-His antibody – biochemical, small-molecule microarray, 635 nm fluorescence, artefact control for SMM control protein annotation, primary screen (AID 1128).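 Further: score merges feature fluorescence with signal-to-noise for each printed compound spot.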 The settings on record: higher = more signal.
In assay [12] the test system is Human papillomavirus type 1a E7 protein (residues 1-88). Description: HPV1a E7 small-molecule binders, primary screen, biochemical, small-molecule microarray, residues 1-88, 635 nm (AID 1129). The settings on record: small-molecule microarray binding, fluorescence 635 nm; higher = more signal.
Assay [13] has as its target Focal adhesion kinase 1 (Homo sapiens) (UniProt Q05397). The assay is described as follows: PTK2 protein binding on printed compound slides – biochemical, small-molecule microarray, 635/667 nm fluorescence, BSA, DTT, primary screen (AID 1130).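 Further: composite of spot emission at 667 nm and signal to noise over triplicate slides.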 Conditions: 635 nm fluorescence, higher = more signal.
Assay [14] has as its system Fibrinogen (Alexa647-labelled). The assay is described as follows: Alexa647-fibrinogen binding to printed small molecules – biochemical, small-molecule microarray, 635/667 nm fluorescence, artefact control for SMM control-protein annotation, profiling panel (AID 1131).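 Further: z-score merges 667 nm fluorescence with per-spot signal-to-noise over triplicate slides.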 Conditions: fibrinogen-A647 binding fluorescence, higher = more signal.
For assay [15], the target named is Follistatin (Homo sapiens) (UniProt P19883). The assay is described as follows: FST protein binding to printed compounds – biochemical, small-molecule microarray, 635/667 nm fluorescence, primary screen (AID 1132). The settings on record: 635 nm fluorescence, higher = more signal.
Follistatin (Homo sapiens), sequence (P19883 whole entry, looked up): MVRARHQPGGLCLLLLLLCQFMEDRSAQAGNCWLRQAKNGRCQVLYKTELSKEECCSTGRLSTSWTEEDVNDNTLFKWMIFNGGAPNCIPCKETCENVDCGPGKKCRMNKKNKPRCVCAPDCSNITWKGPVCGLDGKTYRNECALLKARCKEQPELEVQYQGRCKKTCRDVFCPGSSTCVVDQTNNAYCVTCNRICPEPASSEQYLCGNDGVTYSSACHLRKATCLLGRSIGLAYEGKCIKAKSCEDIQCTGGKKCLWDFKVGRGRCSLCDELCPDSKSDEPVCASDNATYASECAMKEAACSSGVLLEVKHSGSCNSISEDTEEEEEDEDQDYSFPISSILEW
The target of assay [16] is Fibroblast growth factor 2 (Homo sapiens) (UniProt P09038). Description: basic fibroblast growth factor binding to printed compounds – biochemical, small-molecule microarray, 635/667 nm fluorescence, primary screen (AID 1133). Conditions: FGF2, fluorescence 635/667, higher = more signal.
Fibroblast growth factor 2 (Homo sapiens), sequence (P09038 whole entry, looked up): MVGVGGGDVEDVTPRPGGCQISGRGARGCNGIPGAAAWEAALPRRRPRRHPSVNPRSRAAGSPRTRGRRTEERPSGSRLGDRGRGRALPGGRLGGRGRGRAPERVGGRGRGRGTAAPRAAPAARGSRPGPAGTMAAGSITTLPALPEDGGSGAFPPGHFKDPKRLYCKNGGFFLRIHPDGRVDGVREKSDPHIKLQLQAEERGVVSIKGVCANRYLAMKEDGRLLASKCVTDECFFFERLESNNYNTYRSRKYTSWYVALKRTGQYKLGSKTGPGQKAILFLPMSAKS
The nature of assay [17]: JC-1 mitochondrial potential readout, lung cancer cells – cell-based, A549, JC-1 fluorescence, basal, 24 h, 100 nL, profiling panel (AID 1138).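 Further: A549 lung adenocarcinoma cells under basal conditions with no added stimulus; test concentration not given here.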 Conditions: higher = more signal.
The subject of assay [18] is Lefty1. The assay is described as follows: Lefty1 protein binding to printed compounds – biochemical, small-molecule microarray, 635/667 nm fluorescence, primary screen (AID 1139). The settings on record: fluorescence 635/667, higher = more signal.
Assay [19] deals with wheat germ agglutinin (Triticum aestivum), Alexa647-labelled. Description: Alexa647-WGA lectin binding to printed small molecules – biochemical, small-molecule microarray, 635/667 nm fluorescence, artefact control for SMM control-protein annotation, profiling panel (AID 1140).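 Further: score merges 667 nm feature emission with signal to noise over triplicate slides.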 Conditions: WGA-A647 binding, 635 nm fluorescence, higher = more signal.
Assay [20] deals with Luciferin 4-monooxygenase (Photinus pyralis) (UniProt P08659). Description: inhibition of purified Photinus pyralis luciferase – biochemical, luminescence, purified enzyme, 2006 set, primary screen (AID 1141).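 Further: cell-free assay with purified firefly luciferase at 100 ng per well in PBS; test concentration not given here.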 The settings on record: purified firefly luciferase, SteadyGlo luminescence, 30 min; higher = more signal, called active from +8 up or from −8 down.
Luciferin 4-monooxygenase (Photinus pyralis), sequence (P08659 whole entry, looked up): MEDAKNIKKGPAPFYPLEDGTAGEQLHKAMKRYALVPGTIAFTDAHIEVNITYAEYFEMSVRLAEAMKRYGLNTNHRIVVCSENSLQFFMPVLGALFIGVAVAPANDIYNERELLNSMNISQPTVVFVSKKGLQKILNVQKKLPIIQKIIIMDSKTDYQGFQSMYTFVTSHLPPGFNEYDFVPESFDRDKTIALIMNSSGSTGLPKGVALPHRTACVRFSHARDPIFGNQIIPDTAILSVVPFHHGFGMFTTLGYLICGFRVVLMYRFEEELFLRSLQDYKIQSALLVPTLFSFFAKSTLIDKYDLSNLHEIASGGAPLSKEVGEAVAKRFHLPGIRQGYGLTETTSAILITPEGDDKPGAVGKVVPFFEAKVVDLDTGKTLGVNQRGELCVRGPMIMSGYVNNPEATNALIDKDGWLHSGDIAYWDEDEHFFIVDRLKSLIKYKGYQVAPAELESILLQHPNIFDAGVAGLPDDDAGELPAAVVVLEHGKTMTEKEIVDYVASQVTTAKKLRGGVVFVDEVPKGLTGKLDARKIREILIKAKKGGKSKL

Activity calls are given as the source filed them.

Focal adhesion kinase 1 (Homo sapiens), sequence (Q05397 whole entry, looked up): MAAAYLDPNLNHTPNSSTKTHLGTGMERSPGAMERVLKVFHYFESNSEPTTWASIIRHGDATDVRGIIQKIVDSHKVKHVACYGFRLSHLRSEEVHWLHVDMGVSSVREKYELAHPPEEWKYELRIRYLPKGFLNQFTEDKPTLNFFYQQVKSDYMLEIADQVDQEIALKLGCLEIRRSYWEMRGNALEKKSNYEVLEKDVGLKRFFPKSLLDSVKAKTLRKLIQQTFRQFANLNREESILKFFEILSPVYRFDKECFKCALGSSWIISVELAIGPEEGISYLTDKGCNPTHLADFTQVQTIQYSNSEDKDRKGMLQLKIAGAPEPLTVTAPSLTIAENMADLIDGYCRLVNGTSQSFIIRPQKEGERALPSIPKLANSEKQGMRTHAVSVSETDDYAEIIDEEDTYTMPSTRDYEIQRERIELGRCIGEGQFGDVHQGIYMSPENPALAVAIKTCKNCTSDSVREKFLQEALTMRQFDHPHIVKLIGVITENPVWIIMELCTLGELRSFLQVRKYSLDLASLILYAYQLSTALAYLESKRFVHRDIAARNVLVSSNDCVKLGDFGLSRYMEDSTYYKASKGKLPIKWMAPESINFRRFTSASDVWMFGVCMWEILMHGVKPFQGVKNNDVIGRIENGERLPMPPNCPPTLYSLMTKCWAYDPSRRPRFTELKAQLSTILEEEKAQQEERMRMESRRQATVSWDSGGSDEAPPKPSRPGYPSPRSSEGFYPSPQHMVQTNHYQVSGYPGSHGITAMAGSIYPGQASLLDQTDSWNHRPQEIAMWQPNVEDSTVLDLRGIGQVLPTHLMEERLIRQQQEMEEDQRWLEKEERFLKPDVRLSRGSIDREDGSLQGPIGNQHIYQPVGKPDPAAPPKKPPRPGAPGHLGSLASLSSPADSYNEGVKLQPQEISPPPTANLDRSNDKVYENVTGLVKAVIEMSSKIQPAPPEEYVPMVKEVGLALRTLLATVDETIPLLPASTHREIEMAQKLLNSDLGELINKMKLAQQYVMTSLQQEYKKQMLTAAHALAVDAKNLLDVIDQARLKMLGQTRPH
Concanavalin-A (Canavalia ensiformis), sequence (P02866 whole entry, looked up): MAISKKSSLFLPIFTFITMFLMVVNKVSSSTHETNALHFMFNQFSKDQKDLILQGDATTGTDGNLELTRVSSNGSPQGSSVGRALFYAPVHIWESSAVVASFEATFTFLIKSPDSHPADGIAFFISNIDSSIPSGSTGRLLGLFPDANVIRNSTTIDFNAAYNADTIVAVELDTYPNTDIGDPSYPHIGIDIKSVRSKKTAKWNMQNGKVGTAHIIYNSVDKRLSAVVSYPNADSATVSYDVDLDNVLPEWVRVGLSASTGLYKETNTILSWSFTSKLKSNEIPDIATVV

On to `CCOC(=O)C[C@H]1[C@H](OC(=O)c2ccc(-c3ccccc3)cc2)[C@@H](NC(=O)c2ccc(-c3ccccc3)cc2)c2cc(OCCCO)ccc2N1C(=O)c1ccccc1`, for which the composite z-score in [1] is 0.771; in [3], 0.0916; in assay [4], -0.129; in assay [5], 0.277; in assay [6] it was 0.895; in assay [7] it was 0.331. Further, the composite z-score is 1.32 in [8]; -0.0105 in assay [9]; 1.06 in [10]; 0.0004 in [11]; 1.09 in assay [12]; 1.03 in assay [13]. The composite z-score in [14] amounted to 0.856; in [15] it was 0.627; in assay [16], 0.64; in [18] it was 0.627; in [19], 0.792. In [2], the composite Z-score is 0.884 (inactive). In addition, the values for the z-score in [17] and in [20] were 0.392 and -0.339 (inactive), respectively.
With `O=C1N(Cc2ccccc2)Cc2ccccc2C[C@@]12COC(c1ccc(OCCCO)cc1)=N2`, the composite z-score in assay [1] was -0.0983; in assay [3] it was 0.133; in assay [4], 0.12; in assay [5], 0.461; in assay [6], 2.08; in [7] it was 0.4. The composite z-score in [8] amounted to 1.22; in assay [9], 0.303; in assay [10], 0.864; in [11], 2.26; in assay [12], 1.16; in assay [13] it was 0.622. In addition, the composite z-score in assay [14] is -0.143; in assay [15], 1.39; in [16] it was 0.22; in assay [18] it was -0.197; in assay [19], 0.196. Further, the composite Z-score in assay [2] was 0.852 (inactive). For the same compound, the z-score in [17] was -0.503; in assay [20], -1.26 (inactive).
`CCN1C(=O)C2CC(=O)C3C(CN(S(=O)(=O)c4ccc(C)cc4)C3c3ccc(C)cc3)C2C1=O` (stereo not given): the composite z-score is 0.449 in assay [1]; 0.0282 in [3]; -0.108 in assay [4]; 0.75 in assay [5]; 2.05 in assay [6]; 1.11 in assay [7]. Also, the composite z-score in assay [8] is 0.768; in assay [9] it was -0.99; in assay [10] it was 0.99; in [11] it was 1.98; in assay [12], 1.18; in [13], 1.09. The composite z-score in assay [14] is -0.38; in assay [15], -0.238; in [16], -0.315; in assay [18] it was -0.573; in [19], -0.0147. In addition, the composite Z-score in assay [2] is 0.37 (inactive). Besides, the values for the z-score in assay [17] and in assay [20] were 0.0148 and 0.12 (inactive), respectively.
As to `CO[C@H]1O[C@H](CO)[C@@H](OC(=O)Nc2cccc(F)c2)[C@H](OC(=O)c2cc3ccccc3[nH]2)[C@H]1OC(=O)c1cc2ccccc2[nH]1`, the composite z-score in assay [1] was 0.467; in assay [3], -0.0048; in assay [4] it was -0.132; in assay [5] it was 0.209; in [6] it was 0.799; in [7] it was 0.337. Also, the composite z-score in assay [8] was -0.537; in assay [9], -0.332; in assay [10], -0.732; in [11] it was -0.371; in assay [12], -0.486; in assay [13] it was 0.23. Moreover, the composite z-score in [14] was 0.836; in assay [15], 0.498; in [16], -0.234; in assay [18], 0.379; in [19], 0.513. In assay [2], the composite Z-score was -0.0925 (inactive). Besides, the z-score in [17] was -0.68; in assay [20], -0.635 (inactive).
Turning to `CCOC(=O)C[C@H]1[C@H](OC(=O)c2cc3ccccc3oc2=O)[C@@H](NC(=O)c2ccc(-c3ccccc3)cc2)c2cc(OCCCO)ccc2N1C(=O)Cc1ccc(OC)cc1`, the composite z-score in assay [1] was 0.0146; in [3], 0.213; in assay [4], -0.0578; in [5], 0.383; in assay [6], 1.07; in assay [7], 0.774. The composite z-score in [8] was found to be 0.864; in [9], 0.346; in assay [10] it was 0.833; in [11], 0.396; in assay [12] it was 1.19; in assay [13] it was 0.414. Further, the composite z-score in [14] is 0.522; in [15], 0.679; in assay [16], 1.41; in assay [18], 0.907; in assay [19] it was 0.266. Moreover, the composite Z-score in assay [2] was 0.243 (inactive). For the same compound, the z-score in assay [17] was -0.424; in [20], 0.853 (inactive).
Regarding `COC(=O)C(CC#Cc1ccc2c(c1)[C@]1(C(=O)N2)[C@H](C(=O)NC[C@H](O)c2ccccc2)[C@H]2C(=O)O[C@H](c3ccccc3)[C@H](c3ccccc3)N2[C@@H]1c1ccc(O)cc1)C(=O)OC`, the composite z-score was 0.41 in assay [1]; -0.0932 in assay [3]; -0.126 in assay [4]; 0.683 in [5]; 0.84 in [6]; -0.177 in assay [7]. Further, the composite z-score in assay [8] was -0.165; in assay [9], -0.275; in assay [10] it was 0.188; in assay [11], -0.716; in [12] it was -0.0341; in assay [13], 0.105. The composite z-score in assay [14] was -0.906; in assay [15] it was 0.276; in [16] it was 0.0859; in assay [18] it was 0.192; in [19] it was 0.0123. Besides, in [2], the composite Z-score was 1.05 (inactive). The values for the z-score in assay [17] and in assay [20] were -1.62 and -0.168 (inactive), respectively.
For `CC(C)c1ccc(NN2C(C(O)C(C)c3ccccc3)C=CC3C(=O)N(c4ccccc4)C(=O)C32)cc1` (stereo not given), the composite z-score in assay [1] was found to be 1.03; in assay [3], 0.578; in assay [4] it was 0.589; in assay [5] it was 0.749; in assay [6], 3.34; in assay [7], 0.952. The composite z-score came out at 1.28 in assay [8]; 0.306 in [9]; 1.17 in assay [10]; 1.63 in assay [11]; 1.17 in assay [12]; 0.531 in [13]. The composite z-score amounted to 0.988 in assay [14]; 1.2 in assay [15]; 0.558 in assay [16]; 0.155 in [18]; 1.19 in assay [19]. In addition, the composite Z-score in assay [2] is 0.304 (inactive). Further, the results for the z-score in assay [17] and in [20] were -0.864 and 0.222 (inactive), respectively.
In the case of `CCCCC=C[C@@H](NC(=O)C(C)(C)C)c1ccccc1`, the composite z-score is 0.743 in assay [1]; 0.259 in assay [3]; -0.0769 in [4]; 0.509 in [5]; -0.0783 in assay [6]; 0.983 in [7]. The composite z-score is 1.09 in assay [8]; -0.264 in assay [9]; 1.04 in [10]; 1.14 in assay [11]; 1.09 in assay [12]; 0.35 in assay [13]. The composite z-score in [14] is 0.935; in [15], 0.495; in assay [16] it was -0.0812; in assay [18], 0.302; in assay [19], 0.814. Also, in [2], the composite Z-score is -0.424 (inactive). Also, the z-score was -2.82 in assay [17] and 1.76 (inactive) in [20].
